Source: PubChem (National Center for Advancing Translational Sciences (NCATS))
JMJD2A Tudor = qHTS Assay for Inhibitors of JMJD2A-Tudor Domain; Lysine-specific demethylase 4A (Homo sapiens), O75164; 390,000 compounds, 4.4% hits; AID 504339, 2011; AlphaScreen JMJD2A-Tudor / H3K4me3 peptide binding; Potency, µM (top dose mostly 114 µM), without a hit: at the top dose activity change, negative = inhibition, most hits filed as inhibitors; note: % is set by controls: 0 for no effect and ±100 for the full control effect; nearly all actives have a fitted effect of over 50% in size
HP1b chromo inh = HTS for Inhibitors of HP1-beta Chromodomain Interactions with Methylated Histone Tails; AID 540317, 2011; 390,000 compounds, 0.56% hits; Potency, µM (doses to about 114 µM), for the others: at the highest dose activity change, negative = inhibition, most hits filed as inhibitors; Chromobox protein homolog 1 (Homo sapiens), P83916; AlphaScreen HP1-beta / biotin-H3K9me3 peptide binding; note: nearly all actives have a fitted effect of over 70% in size
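Compound inhibition of the preformed complex between 50 nM HP1-beta and 50 nM biotinylated H3K9me3 peptide was read by AlphaScreen. Buffer was PBS pH 7.4 with 0.01% Tween-20. Incubations ran 30 min at room temperature, with 10 ug/mL donor/acceptor beads.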
VDR inh = Inhibitors of the vitamin D receptor (VDR): qHTS. Vitamin D3 receptor (Homo sapiens), P11473. VDR-SRC2-3 peptide fluorescence polarization, 2 h. Potency, µM, inactives show max response, negative = inhibition, hits mostly inhibitors. 400,000 compounds, 0.93% hits. AID 504847, 2011; note: % is set by controls: 0 for no effect and ±100 for the full control effect
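The screen uses fluorescence polarization to detect compounds that interfere with recruitment of the SRC2-3 coactivator peptide to VDR; plates are read after 2 h at room temperature.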
PLK1 PBD block = qHTS for Inhibitors of PLK1-PDB (polo-like kinase 1 - polo-box domain): Primary Screen. 360,000 compounds, 2.8% hits. Potency, µM, without a hit: max response, negative = inhibition, hits mostly inhibitors. Serine/threonine-protein kinase PLK1 (Homo sapiens), P53350. Plk1 PBD binding of FITC phosphopeptide, fluorescence polarization; note: series mostly up to about 57 µM; % is set by controls: 0 for no effect and ±100 for the full control effect; nearly all actives have a fitted effect of over 65% in size
BAZ2B inh = qHTS Assay for Inhibitors of BAZ2B; Bromodomain adjacent to zinc finger domain protein 2B (Homo sapiens), Q9UIF8; Potency, µM (series often up to 114 µM), without a hit: at the top dose activity change, negative = inhibition, actives largely listed as inhibitors; 360,000 compounds, 4.4% hits; AID 504333, 2011; AlphaScreen BAZ2B-H3K14Ac peptide displacement; note: % is set by controls: 0 for no effect and ±100 for the full control effect; nearly all actives have a fitted effect of over 60% in size
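Compounds, titrated to a top concentration of 110 uM, were incubated 30 min at room temperature with preformed BAZ2B/acetyl-K14 H3 peptide complex (50 nM each). Proximity signal was measured by AlphaScreen after 20 min with beads.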
G9a inh = qHTS Assay for Inhibitors of Histone Lysine Methyltransferase G9a | Histone-lysine N-methyltransferase EHMT2 (Homo sapiens), Q96KQ7 | G9a H3K9 monomethylation, AlphaScreen, 2 h | Potency, µM (top dose mostly 102 µM), without a hit: top-dose activity, negative = inhibition, most hits filed as inhibitors | 350,000 compounds, 8.8% hits | AID 504332, 2011; note: % is set by controls: 0 for no effect and ±100 for the full control effect; nearly all actives have a fitted effect of over 75% in size
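Quantitative HTS format: methyltransferase activity on a biotin-tagged H3K9 peptide is measured by AlphaScreen, using a rabbit anti-monomethyl-H3K9 antibody with streptavidin donor and anti-IgG acceptor beads. Final levels are 20 nM enzyme, 500 nM peptide, 20 uM SAM; 2 h RT.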
* hit, by the source's call; u = inconclusive; x = not tested or not shown; [ ] = remark or other dose. Only some compounds are listed: those with a hit (about 11% of all), similar ones and a draw of the others. Calls come from the whole dose curve; as a rule, active = well fitted curve in the direction sought with a large enough effect; inconclusive = small, poorly fitted or top-dose-only effect, or another doubt; inactive = no such curve, though single readings can be large; an effect the other way counts as inactive or inconclusive. Potency is the fitted concentration of half-maximal effect.

SMILES	JMJD2A Tudor	HP1b chromo inh	VDR inh	PLK1 PBD block	BAZ2B inh	G9a inh
CCc1ccc(/C=C2\SC(=S)N(CCCC(=O)N(CCO)c3ccccc3)C2=O)cc1	x	x	x	-1%	x	x
Cc1cccc(C(=O)Nc2ccc(N3CCC(CCN4CCOCC4)CC3)c(C(=O)O)c2)c1	-25%	16%	4%	x	32µM*	-6%[12.7 µM]
Cc1ccc(/C=C2\C(=O)NC(=O)N2C)o1	-15%	26%	u	-8%	-33%	35µM*
COCCN(C(=O)COC(=O)c1ccccc1Nc1ccccc1)c1c(N)n(Cc2ccccc2)c(=O)[nH]c1=O	-23%	11%	0%	1%	-3%	14µM*
Cc1cc(C)n2nc(SCc3nnc(-c4cccs4)o3)nc2n1	2%	30%	14%	0%	-12%	6%
COc1cc(CCN2C(=O)N[C@@H](CCc3ccccc3)C(C(C)=O)=C2C)cc(OC)c1OC	-10%	40%	-3%	4%	-24%	-40%
C=C(C)C(=O)Nc1nnc(-c2cccs2)s1	1%	37%	-8%	1%	6%	9%[59 µM]
O=C(NN1C(=O)NC2(CCCCC2)C1=O)c1ccc(-c2ccc([N+](=O)[O-])cc2)o1	-34%	1%	-9%	-19%	-29%	79µM*
CCOC(=O)NC(=O)CSc1nc2ccccc2[nH]1	-1%	48%	3%	-1%	u	56µM*
CC1C(=O)N2CCCc3cc(S(=O)(=O)N4CCN(c5cccc(Cl)c5)CC4)cc1c32 (stereo not drawn)	-29%	-8%	-21%	-12%	-33%	-46%
Cc1ccc(-n2c(CNc3cccc(Cl)c3)n[nH]c2=S)cc1	-21%	2%	-9%	-16%	-19%	4.5µM*
FC(F)(F)c1cnc(NNC(=S)Nc2ccccc2)c(Cl)c1	x	x	x	-9%	x	x
Cc1cc(C)n(-c2nc3ccccc3c(=O)n2OCCOc2ccccc2)n1	-34%[11.4 µM]	-2%	-13%	3.4µM*	-3%	-12%[59 µM]
CC(=O)c1cccc(N=Cc2c(O)ccc3ccccc23)c1	71µM*	-10%	-9%	u	u	1.6µM*
O=C(Nc1ccc(S(=O)(=O)N2CCc3ccccc3C2)cc1)C1CCCO1 (stereo not drawn)	-18%	17%	-11%	-6%	-29%	2%[59 µM]
O=C(CCc1ccccc1)NC(c1cccs1)c1cc(Cl)c2cccnc2c1O (stereo not drawn)	-21%	31%	-1%	-8%	-18%	u
Cc1ccc(Cn2cc(/C=N/Nc3ccc([N+](=O)[O-])cn3)c3ccccc32)cc1	-22%	4%	-5%	0%	-21%	50µM*
CCCc1ccc2c(C(F)(F)F)cc(C(F)(F)F)cc2n1	x	x	x	-2%	x	x
Cc1ccc(S(=O)(=O)/N=S(\C)CC2CC2(Cl)Cl)cc1 (stereo not drawn)	-12%	15%	4%	-5%	-5%	3%[59 µM]
CCOC(=O)C(Cc1ccc(O)cc1)NC(=O)CNC(=O)C1CCCN1C(=O)OC(C)(C)C (stereo not drawn)	-6%	3%	1%	-18%	7%	-43%
COc1ccc(S(=O)(=O)NCC(c2ccc(N(C)C)cc2)N2CCc3ccccc32)cc1F (stereo not drawn)	20µM*	u	6%	x	11µM*	-23%[12.7 µM]
NNc1nc(-c2ccccc2)c2ccccc2n1	-20%[57.1 µM]	38%	-27%	-11%	-32%	0%
CSCC[C@H](NC(=O)[C@H](CO)NC(=O)[C@H](Cc1ccc(O)cc1)NC(=O)[C@@H](N)CO)C(=O)N[C@@H](CCC(=O)O)C(=O)N[C@@H](Cc1cnc[nH]1)C(=O)N[C@@H](Cc1ccccc1)C(=O)N[C@@H](CCCNC(=N)N)C(=O)N[C@@H](Cc1c[nH]c2ccccc12)C(=O)NCC(=O)N[C@@H](CCCCN)C(=O)N1CCC[C@H]1C(=O)N[C@H](C(=O)NCC(=O)N[C@@H](CCCCN)C(=O)N[C@@H](CCCCN)C(=O)N[C@@H](CCCNC(=N)N)C(=O)N[C@@H](CCCNC(=N)N)C(=O)N1CCC[C@H]1C(=O)N[C@H](C(=O)N[C@@H](CCCCN)C(=O)N[C@H](C(=O)N[C@@H](Cc1ccc(O)cc1)C(=O)N1CCC[C@H]1C(=O)O)C(C)C)C(C)C)C(C)C	x	x	-4%	x	x	x
Cc1nc2sc3c(c2c(=O)n1NC(=O)CCBr)CCCC3	-11%	40%	-17%	-21%	-18%	50µM*
CCOc1ccc(-c2c(C)sc3nc[nH]c(=O)c23)cc1	89µM*	48%	-24%	-3%	0%	10%
SMILES	JMJD2A Tudor	HP1b chromo inh	VDR inh	PLK1 PBD block	BAZ2B inh	G9a inh
COc1ccc(NC(=O)CN2CCN(C(C)=O)CC2)cc1S(=O)(=O)N1CCOCC1	9%	40%	8%	6%	x	x
Cc1ccc(-c2ccnc3nc(-n4cccc4)nn23)o1	-30%[11.4 µM]	u	u	4.7µM*	-21%	-11%
CC12CCC(C(=O)N3CCC(Cc4ccccc4)CC3)(C(=O)C1=O)C2(C)C (stereo not drawn)	-10%	26%	-4%	-3%	-13%	-33%
COc1ccc(CCNC(=O)c2cc3cccc(OC)c3oc2=O)cc1OC	-18%	18%	4%	-3%	-4%	2%
O=c1c2cc(N3CCOCC3)ccc2[nH]c(=S)n1Cc1ccccn1	28µM*	40%	-6%	-10%	-35%	u
O=C1c2c(O)cccc2C(C2OC(CO)[C@@H](O)[C@H](O)[C@H]2O)c2cc(CO)cc(O)c21 (stereo partly drawn)	-24%	22%	7%	u	-38%	u
COc1ccc(N2CCN(c3oc(Cc4ccccc4)nc3C#N)CC2)cc1	20µM*	-58%	9%	-2%	8.9µM*	u
COc1ccc(C(=O)Nc2ccc(N3CCN(C)CC3)cc2)cc1OC	-13%	24%	38%	-6%	-1%	x
CC(=O)N1CCC(=NNc2nc3ccccc3[nH]2)CC1	25µM*	u	-4%	-14%	28µM*	45µM*
COc1ccc(/C=N/NC(=O)C2c3ccccc3-c3ccccc32)cc1	-19%	29%	-27%	-11%	-4%	45µM*
COc1cccc(C(=O)Nc2ccc(NC(C)=O)cc2)c1	-18%	16%	-1%	2%	4%	20%[12.7 µM]
O=C(Nc1ccc(Cl)c(S(=O)(=O)N2CCCCC2)c1)c1ccncc1	-12%	12%	-2%	-4%	1%	56µM*
Cc1cc(C)c(OCC(=O)N(Cc2ccco2)Cc2ccco2)c(C)c1	-31%	22%	10%	x	-16%	-5%[59 µM]
CCC(C)NC(=O)c1cc2c(Cl)nc3ccc(C)cc3c2s1 (stereo not drawn)	-5%	32%	-1%	x	-2%	6%[59 µM]
COC(=O)c1ccc(CNC(=O)c2ccc(NS(=O)(=O)c3ccc4[nH]c(=O)[nH]c4c3)cc2)cc1	-17%	18%	-5%	-4%	3%	u
CC(C)C(NC(=O)c1ccccc1)c1nnc(SCC(=O)NC2CCCC2)n1C (stereo not drawn)	-15%	-20%	12%	-9%	-1%	-20%
CCN1CCCc2cc(CN(CCN3CCOCC3)C(=S)Nc3ccc(OC)c(Cl)c3)ccc21	u	18%	0%	-5%	u	50µM*
